Source: PubChem BioAssay (EPA / NIEHS)
Inconclusive results are not listed. Activity calls are given as the source filed them. How the source made its calls: active means hit-call score of the fitted dose curve at least 0.9, where 1 is the maximum; inconclusive means response in the unintended direction; inactive means score below 0.9. Where a SMILES comes first, the peptide text is derived from it. [ ]: non-standard residue; d: D form. Orn = NCCC[C@H](N)C(=O)O

Legend:
[1] = TOX21_p53_BLA_p2_viability: Viability Assessment in the Tox21 HCT-116 p53 Agonism Beta-lactamase Assay, Phase 2 (AID 2283591);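 further: compound exposure lasted 16 h at 37 °C; actives lower the ATP signal meaning cytotoxicity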
Procedure, shortened: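 Cytotoxicity readout: CellTiter-Glo ATP luminescence, 30 min at room temperature, after the beta-lactamase read. Cells were HCT116 exposed 16 h at 37C to compounds pin-transferred at 217-fold dilution from DMSO stocks.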

[2] = biological target: Cellular tumor antigen p53 (Homo sapiens) (UniProt P04637); assay: TOX21_p53_BLA_p2_ratio: Tox21 HCT-116 p53 Agonism Beta-lactamase Assay, Ratio, Phase 2 (AID 2283592)
Sequence of Cellular tumor antigen p53 (Homo sapiens) (P04637 whole entry, looked up): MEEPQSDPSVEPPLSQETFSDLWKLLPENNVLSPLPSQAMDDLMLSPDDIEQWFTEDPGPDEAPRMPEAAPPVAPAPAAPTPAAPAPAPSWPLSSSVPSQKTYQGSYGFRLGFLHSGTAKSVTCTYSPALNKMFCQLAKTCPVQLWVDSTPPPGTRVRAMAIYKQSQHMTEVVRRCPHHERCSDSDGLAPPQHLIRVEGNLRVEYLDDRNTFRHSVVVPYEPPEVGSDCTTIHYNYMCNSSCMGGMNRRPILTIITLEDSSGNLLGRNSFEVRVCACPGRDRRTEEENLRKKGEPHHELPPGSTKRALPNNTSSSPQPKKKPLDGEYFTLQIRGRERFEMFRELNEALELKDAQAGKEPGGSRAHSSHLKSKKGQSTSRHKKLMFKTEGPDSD
Procedure, shortened: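 Gain-of-signal p53 agonism was scored from the beta-lactamase FRET ratio (460/530 nm, 405 nm excitation) in HCT116 cells treated 16 h at 37C, 5% CO2, with DMSO serving as negative control and baseline.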

[3] = TOX21_p53_BLA_p3_viability: Viability Assessment in the Tox21 HCT-116 p53 Agonism Beta-lactamase Assay, Phase 3 (AID 2283593);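 further: cells exposed to compound for 16 h before reading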
Procedure, shortened: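 Cellular ATP was quantified by CellTiter-Glo luminescence, read after 30 min at room temperature. Beforehand, HCT116 cells (4000/well) received compound 5 h post-seeding, 217-fold diluted from DMSO, then incubated 16 h at 37C.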

[4] = TOX21_p53_BLA_p4_viability: Viability Assessment in the Tox21 HCT-116 p53 Agonism Beta-lactamase Assay, Phase 4 (AID 2283597);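 further: hits lower the luminescence signal meaning cytotoxicity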
Procedure, shortened: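 Following a 16 h exposure at 37C, the treated HCT116 wells were first read for the FRET ratio. They were then lysed with CellTiter-Glo, and ATP luminescence was recorded after 30 min at room temperature.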

[5] = biological target: Cellular tumor antigen p53 (Homo sapiens) (UniProt P04637); assay: TOX21_p53_BLA_p5_ratio: Tox21 HCT-116 p53 Agonism Beta-lactamase Assay, Ratio, Phase 5 (AID 2283599)
Procedure, shortened: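 Beta-lactamase reporter ratio (blue 460 nm over green 530 nm, 405 nm excitation) after 2 h CCF4-AM loading, in HCT-116 cells exposed 16 h at 37 C to compounds pinned at 217-fold dilution. Increases relative to DMSO baseline scored.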

[6] = TOX21_p53_BLA_p5_viability: Viability Assessment in the Tox21 HCT-116 p53 Agonism Beta-lactamase Assay, Phase 5 (AID 2283600)
Procedure, shortened: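 After the 460/530 nm beta-lactamase measurement, the wells received an ATP-detection luciferase reagent; signal was read 30 min later at RT. Compound treatment lasted 16 h on cells pre-incubated 5 h post-seeding.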

[7] = biological target: Cellular tumor antigen p53 (Homo sapiens) (UniProt P04637); assay: TOX21_p53_BLA_p4_ratio: Tox21 HCT-116 p53 Agonism Beta-lactamase Assay, Ratio, Phase 4 (AID 2283601)
Procedure, shortened: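 Signal is the blue/green (460nm/530nm) ratio of cleaved versus uncleaved CCF4-AM substrate, read after 2 h substrate loading. Cells were HCT116 carrying the p53-responsive beta-lactamase reporter, dosed 16 h at 37C, 5% CO2; CellTiter-Glo measured in parallel.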

[8] = biological target: Thyroid hormone receptor alpha (Rattus norvegicus) + Thyroid hormone receptor beta (Rattus norvegicus) (UniProt P18113+P63059); assay: TOX21_TR_LUC_GH3_Antagonist_Followup: Tox21 GH3 Thyroid Hormone Receptor Antagonism Luciferase Follow-Up Assay (AID 2283942)
Procedure, shortened: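 Confirmatory qHTS, antagonist mode: T3 (1.0 nM final) + test cpd, 15 conc, 92 uM–5nM final, GH3 rat pituitary line, 24 h, 37C. Luc reporter, RLU vs DMSO.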

THRB (gene 7068) = THRB (gene 7068) (UniProt P10828); assay: TOX21_TRB_COA_Antagonist_Followup_ratio: Tox21 Thyroid Hormone Receptor beta Antagonism through Coactivator Recruitment Follow-Up Assay, Ratio (AID 2283967)
Sequence of THRB (gene 7068) (P10828 whole entry, looked up, the tested form may be a part): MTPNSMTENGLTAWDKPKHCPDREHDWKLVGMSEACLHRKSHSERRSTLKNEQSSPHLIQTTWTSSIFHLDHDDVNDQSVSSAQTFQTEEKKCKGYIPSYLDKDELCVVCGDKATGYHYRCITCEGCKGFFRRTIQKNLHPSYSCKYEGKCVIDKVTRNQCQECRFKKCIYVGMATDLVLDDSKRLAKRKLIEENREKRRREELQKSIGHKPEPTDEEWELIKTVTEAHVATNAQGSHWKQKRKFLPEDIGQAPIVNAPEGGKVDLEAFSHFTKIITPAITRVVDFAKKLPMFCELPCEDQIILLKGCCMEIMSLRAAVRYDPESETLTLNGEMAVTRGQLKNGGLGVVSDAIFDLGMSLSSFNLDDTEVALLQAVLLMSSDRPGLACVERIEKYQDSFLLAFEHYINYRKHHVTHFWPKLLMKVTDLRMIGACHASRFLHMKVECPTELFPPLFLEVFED
Procedure, shortened: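 Test compound was incubated with 5.0 nM GST-TRβ LBD in 0.10% BSA. Then 200 nM fluorescein-SRC-2 peptide and 2 nM terbium anti-GST antibody were added. TR-FRET (520:495 nm) was measured and normalized to DMSO and T3 controls.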

[9] = TOX21_TR_RXR_BLA_Antagonist_Followup_viability: Viability Assessment in the Tox21 Thyroid Hormone Receptor beta Retinoid X Receptor alpha (RXRa) Antagonism Beta-lactamase (BLA) Follow-Up Assay (AID 2283979)
Procedure, shortened: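 Follow-up compounds (11 concentrations, triplicate) were incubated 16 h at 37C/5% CO2 with HEK293T RXRa-bla cells seeded at 2,500/well in charcoal-stripped-serum medium. ATP content by CellTiter-Glo luminescence gave viability; curves fitted in both directions against DMSO.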

Measured: AC50

O=C(O)c1ccc(OCCCOc2ccc(C(=O)O)cc2)cc1
inactive: [1] | [2] | [3] | [4] | [5] | [6] | [7]

Nc1cc(S(=O)(=O)O)ccc1S(=O)(=O)O
inactive: [1] | [2] | [3] | [4]

CCCCCCCCCCCCCCCC[N+](C)(C)CCN(Cc1ccc(OC)cc1)c1ncccn1
active: [4] 17.3 µM
inactive: [1] | [2] | [3] | [5]

c1ccc(CNCCNCc2ccccc2)cc1
inactive: [1] | [2] | [3] | [4] | [5] | [6] | [7]

O=C(CCCN1CCN(c2ccc(F)cc2)CC1)NC1c2ccccc2CSc2ccccc21 (centres undefined)
inactive: [1] | [2] | [3] | [4] | [5] | [6]

O=C1OC(=O)c2cc([N+](=O)[O-])ccc21
inactive: [1] | [2] | [3] | [4] | [5]

CC(C)(C)NC[C@H](O)COc1ccccc1C1CCCC1
inactive: [1] | [2] | [3] | [4] | [5] | [6] | [7]

CC(C)C[C@@H]1NC(=O)[C@H](CCCN)NC(=O)[C@H](C(C)C)NC(=O)[C@@H]2CCCN2C(=O)[C@@H](Cc2ccccc2)NC(=O)[C@H](CC(C)C)NC(=O)[C@H](CCCN)NC(=O)[C@H](C(C)C)NC(=O)[C@@H]2CCCN2C(=O)[C@@H](Cc2ccccc2)NC1=O (cyclo(V[Orn]L[dF]PV[Orn]L[dF]P))
inactive: [2] | [5]
active: [1] 8.09 µM | [3] 5.88 µM | [4] 5.84 µM | [6] 4.51 µM | [7] 2.35 µM

O=C(O)COc1ccc(C(=O)c2cccs2)c(Cl)c1Cl
inactive: [1] | [2] | [3] | [4] | [5] | [6] | [7]

NC(N)=NC(=O)Cc1c(Cl)cccc1Cl
inactive: [1] | [2] | [3] | [4] | [5] | [6] | [7]

C[C@@H](NCCCc1cccc(C(F)(F)F)c1)c1cccc2ccccc12
active: [1] 21.4 µM | [2] 39 µM | [3] 30 µM | [4] 15.2 µM | [7] 25.1 µM
inactive: [5] | [6]

CC(=O)[C@H]1CC[C@H]2[C@@H]3C=CC4=CC(=O)CC[C@@]4(C)[C@@H]3CC[C@]12C
inactive: [1] | [2] | [3] | [4] | [5] | [6] | [7] | [8] | THRB (gene 7068) | [9]
